From PubChem BioAssay (NCI)
The panel holds about 83,000 compounds, 20% with a hit somewhere; the sample as a whole holds those more often.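 Method: cells in 96-well plates; compound added at one concentration; 48 h incubation; percent growth measured; values under 10 scored active.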 Unmarked numbers belong to inactive results. The source made the active and inactive calls.

Assays:
Test in all cases: NCI-60 one-dose screen, 48 h (100 = growth as untreated, 0 = no growth, -100 = all killed)
Conditions in all cases: 10 µM unless noted
DU-145 prostate = test system: DU-145 prostate
K-562 leukemia = test system: K-562 leukemia
MALME-3M melanoma = test system: MALME-3M melanoma
MDA-MB-231 breast = test system: MDA-MB-231 breast
RXF 393 renal = test system: RXF 393 renal
SF-268 CNS = test system: SF-268 CNS
SF-295 CNS = test system: SF-295 CNS
UACC-257 melanoma = test system: UACC-257 melanoma
M14 melanoma = test system: M14 melanoma
HCT-15 colon = test system: HCT-15 colon
HT29 colon = test system: HT29 colon
SNB-75 CNS = test system: SNB-75 CNS
SNB-19 CNS = test system: SNB-19 CNS
U251 CNS = test system: U251 CNS
PC-3 prostate = test system: PC-3 prostate
SK-MEL-5 melanoma = test system: SK-MEL-5 melanoma
UACC-62 melanoma = test system: UACC-62 melanoma
LOX IMVI melanoma = test system: LOX IMVI melanoma
SK-MEL-28 melanoma = test system: SK-MEL-28 melanoma

| SMILES | growth (DU-145 prostate) | growth (K-562 leukemia) | growth (MALME-3M melanoma) | growth (MDA-MB-231 breast) | growth (RXF 393 renal) | growth (SF-268 CNS) | growth (SF-295 CNS) | growth (UACC-257 melanoma) | growth (M14 melanoma) | growth (HCT-15 colon) | growth (HT29 colon) | growth (SNB-75 CNS) | growth (SNB-19 CNS) | growth (U251 CNS) | growth (PC-3 prostate) | growth (SK-MEL-5 melanoma) | growth (UACC-62 melanoma) | growth (LOX IMVI melanoma) | growth (SK-MEL-28 melanoma) |
| --- | --- | --- | --- | --- | --- | --- | --- | --- | --- | --- | --- | --- | --- | --- | --- | --- | --- | --- | --- |
| COc1cnc2c(c1)C(=O)c1c-2n(CCCN2CCCC2)c(=O)c2cc([N+](=O)[O-])ccc12 | 3.15% (active) | -12.1% (active) | -20.2% (active) | -49.1% (active) | -88.7% (active) | 17.1% | -6.13% (active) | -8.07% (active) | 0.878% (active) | 20.3% | -59.4% (active) | -3.27% (active) | 19.8% | -64.8% (active) | 15.6% | -96.8% (active) | -67.5% (active) | -82.3% (active) | 29.3% |
| COc1ccc(/C=C/C(=O)c2c(O)c(C)c(O)c3c2OC2=CC(O)=C(C(C)=O)C(=O)[C@]23C)cc1 | 8.23% (active) | -21.3% (active) | -57.1% (active) | -26.2% (active) | -33.3% (active) | -17.5% (active) | -22.7% (active) | -19.2% (active) | -7.97% (active) | -21.3% (active) | -27.2% (active) | -33% (active) | -14.9% (active) | -27.9% (active) | -2.15% (active) | -85.5% (active) | -59.9% (active) | -43.4% (active) | -50.7% (active) |
| C=C1CC[C@@H]2[C@](C)(COC(C)=O)[C@H](OC(C)=O)CC[C@@]2(C)[C@@H]1CC(Nc1ccc(S(=O)(=O)Nc2nc(C)cc(C)n2)cc1)C1=CCOC1=O (stereo not given in full) | 82.3% | 19.1% | 96.3% | 107% | 85.1% | 93.3% | 97% | 67.9% | 63.8% | 49.2% | 46.2% | 44.6% | 100% | 48.2% | 65.2% | 74.2% | 32.9% | -60.6% (active) | 83.5% |
| COc1ccc2nc3cc(Cl)ccc3c(N3CCN(c4nccc(NCc5ccccc5)n4)CC3)c2c1 | 78.7% | 33% | 113% | 67.5% | 42.2% | 72.3% | 81.6% | 88% | 96.3% | 47.5% | 52.7% | 69.2% | 96% | 69% | 78.7% | 84% | 85.2% | 31.3% | 80.7% |
| O=C(CCCCN1CCOCC1)Nc1ccc(Cn2nnc3c2C(=O)c2nnn(Cc4ccc(NC(=O)CCCCN5CCOCC5)cc4)c2C3=O)cc1 | -88.6% (active) | 6.24% (active) | -86% (active) | -1.55% (active) | -67.4% (active) | -35.5% (active) | -87.7% (active) | -77.2% (active) | -90.3% (active) | -37% (active) | -28.6% (active) | -92.3% (active) | -86.2% (active) | -85.2% (active) | 0.413% (active) | -95.8% (active) | -80% (active) | -23.2% (active) | -54.9% (active) |
| COc1cc2c(cc1O)CCc1cc(O)cc(OC)c1-2 | 109% | 99.2% | 96.5% | 83.1% | 103% | 93.8% | 103% | 95.3% | 94.6% | 90.7% | 95.6% | 91.9% | 98% | 91.3% | 93.6% | 98.5% | 87.2% | 93.5% | 100% |
| COc1cc(NCCCCN=C(N)N)c2ncccc2c1 | 108% | 84.6% | 13.6% | 63.5% | 112% | 30.4% | 87% | 102% | 96.5% | 99.9% | 79.6% | 48.6% | 81.2% | 48.7% | 79.1% | 89.2% | 87.9% | 101% | 98.9% |
| COc1ccc(/C(=C/c2ccc3ccccc3c2)c2nn[nH]n2)cc1OC | 20.9% | 17.8% | 49.1% | 44.8% | -13.3% (active) | 53.3% | 4.59% (active) | 66.3% | 10.9% | 31.1% | 5.54% (active) | -7.45% (active) | 51.1% | 14.3% | 18.6% | 23.5% | 21.5% | 37.6% | 56.6% |
| O=C([C@@H](COCc1ccccc1)N1C(=O)[C@@H](N2C(=O)OC[C@@H]2c2ccccc2)[C@H]1/C=C/c1ccccc1)N1CCC(CCN2CCCCC2)CC1 | 100% | 55.8% | -22.3% (active) | 72.6% | 88.7% | 77.2% | 102% | 64.1% | 97.8% | 89.2% | 45.5% | 90.9% | 95.1% | 71.5% | 67.5% | 81.6% | 95.5% | 82.1% | 73.2% |
| COc1cc(OC)c(/C=C/S(=O)(=O)Cc2ccc(OC)c(N)n2)c(OC)c1 | 2.86% (active) | 8.04% (active) | 59.2% | 15.3% | 43.8% | 39% | 6.52% (active) | 47.8% | 11.2% | 7.7% (active) | -9.76% (active) | 40.5% | 35.8% | 8.02% (active) | 26.8% | -31.2% (active) | 42.3% | 9.35% (active) | 53.7% |
